Screening results: PubChem, National Center for Advancing Translational Sciences (NCATS)
BAZ2B inh: BAZ2B (human) inhibition | Q9UIF8 | AlphaScreen BAZ2B-H3K14Ac peptide displacement | Potency, µM (titrated, usually from 114 µM), without a hit: at the top dose activity change, negative = inhibition, hits mostly inhibitors | hit rate 4.4% among 360,000 | AID 504333; also: % is scaled to controls: 0 for no effect and ±100 for the full control effect; nearly all actives have a fitted effect of over 60% in size
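Inhibition is scored as reduced AlphaScreen emission. The BAZ2B/b-H3(5-23)K14Ac complex (50 nM each) in PBS pH 7.4, 0.01% Tween-20 meets compound (up to 110 uM) for 30 min at RT before bead addition.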
HP1b chromo inh: inhibitors of HP1-beta chromodomain binding to methylated histone tails. P83916. AlphaScreen HP1-beta / biotin-H3K9me3 peptide binding. Potency, µM (series often up to 114 µM), for inactives: top-dose activity change, negative = inhibition, usual class: inhibitors. hit rate 0.56% among 390,000; also: nearly all actives have a fitted effect of over 70% in size
Target sequence (P83916 whole entry, looked up): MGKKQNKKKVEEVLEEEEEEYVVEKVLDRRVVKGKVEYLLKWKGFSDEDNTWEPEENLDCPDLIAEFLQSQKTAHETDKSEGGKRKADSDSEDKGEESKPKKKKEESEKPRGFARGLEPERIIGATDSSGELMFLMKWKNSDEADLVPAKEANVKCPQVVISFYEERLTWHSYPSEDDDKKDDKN
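AlphaScreen: HP1-beta (50 nM) preformed 30 min with biotin-H3(1-18)K9me3 peptide (50 nM) in PBS pH 7.4, 0.01% Tween-20. Compound added for 30 min at RT, then streptavidin donor/nickel chelate acceptor beads (10 ug/mL) for 30 min.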
G9a inh: inhibitors of human histone lysine methyltransferase G9a. Q96KQ7. G9a H3K9 monomethylation, AlphaScreen, 2 h. Potency, µM (doses to about 102 µM), without a hit: at the highest dose activity, negative = inhibition, hits mostly inhibitors. hit rate 8.8% among 350,000. AID 504332; also: % is scaled to controls: 0 for no effect and ±100 for the full control effect; nearly all actives have a fitted effect of over 75% in size
Target sequence (Q96KQ7 913-1193 limits assumed): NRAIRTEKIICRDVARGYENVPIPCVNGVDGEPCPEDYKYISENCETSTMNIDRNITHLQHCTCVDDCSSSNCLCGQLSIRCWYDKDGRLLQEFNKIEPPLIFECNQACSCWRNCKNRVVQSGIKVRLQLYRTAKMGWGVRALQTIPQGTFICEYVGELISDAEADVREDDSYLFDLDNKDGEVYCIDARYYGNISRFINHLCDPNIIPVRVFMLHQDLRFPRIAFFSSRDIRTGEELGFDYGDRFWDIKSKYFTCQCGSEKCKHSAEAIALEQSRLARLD
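G9a (20 nM) was preincubated 15 min with compound, then reacted 2 h at room temperature with 500 nM biotin-H3K9 peptide and 20 µM SAM. Monomethyl-H3K9 detected by AlphaScreen using anti-H3K9me1 antibody.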
JMJD2A Tudor: JMJD2A Tudor domain (human) inhibition. O75164. AlphaScreen JMJD2A-Tudor / H3K4me3 peptide binding. Potency, µM (doses to about 114 µM), for the others: top-dose activity change, negative = inhibition, actives largely listed as inhibitors. hit rate 4.4% among 390,000; also: % is scaled to controls: 0 for no effect and ±100 for the full control effect; nearly all actives have a fitted effect of over 50% in size
Sfp PPTase inh: inhibitors of Bacillus subtilis Sfp phosphopantetheinyl transferase | Potency, µM, for inactives: largest response in the series, negative = inhibition, actives largely listed as inhibitors | Q9F4F7 | hit rate 3.5% among 310,000 | AID 1490 | Biochemical Sfp PPTase activity, qHTS;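 also: the enzyme is Sfp with the accession as filed and its product quenches rhodamine fluorescence; 0% = enzyme reaction without inhibitor and -100% = no enzyme wells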
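Fluorescence-quenching assay with 15 nM Sfp, 5 uM rhodamine-CoA and 12.5 uM BHQ-2-labelled ybbR peptide in pH 7.6 Hepes/MgCl2 buffer. Enzyme was pre-incubated with compound for 15 min at room temperature. Rate was taken from the 30-min fluorescence change (525/598 nm).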
Active calls of the source: *; ? = inconclusive; nt = no result shown; [ ] = dose if it differs, or a comment. Sampled rows, rich in hits. Any-hit rate of the full collection: about 12%. Calls follow the shape of the dose curve; as a rule, active = well fitted curve in the direction sought with a large enough effect; inconclusive = small, poorly fitted or top-dose-only effect, or another doubt; inactive = no such curve, though single readings can be large; an effect the other way counts as inactive or inconclusive. Potency is read from the fitted curve at half-maximal effect.

SMILES	BAZ2B inh	HP1b chromo inh	G9a inh	JMJD2A Tudor	Sfp PPTase inh
COc1ccc(C)cc1N1C(=N)/C(=C2/Nc3ccccc3S2)C(c2ccccc2)C1=O (centres undefined)	?	?	10µM*	?	-7%
O=C(CCCN1C(=O)/C(=C/c2cccc(Br)c2)SC1=S)N1CCOCC1	-23%	?	?	?	-19%
COC(=O)[C@@]1(Cc2ccc(F)cc2)[C@H]2c3cc(C(=O)N4CCCC4)n(CCc4c[nH]c5ccc(OC)cc45)c3C[C@H]2CN1C(=O)c1ccccc1	?	nt	40µM*	nt	15%
CCn1c(C)[n+](CCCS(=O)(=O)[O-])c2cc(Cl)c(Cl)cc21	-12%	13%	?	?	-5%
CCn1nnc(NC(=O)c2ccc(-c3ccc(Cl)cc3)o2)n1	-6%	33%	45µM*	?	?
COC(=O)C1=C(C)NC(=O)/C1=C\N(C)C	-11%	36%	40µM*	-8%	-4%
Cc1ccc(S(=O)(=O)N2CCCC(c3nc(-c4ccc(C)o4)no3)C2)cc1 (centres undefined)	-8%	0%	-4%[2.33 µM]	-21%	-4%
C=CCCN(C(C)C(=O)OC)S(=O)(=O)c1ccccc1Br (centres undefined)	nt	61%	nt	2%	7%
CC(C)CCNCC(=O)NC(c1ccccc1)c1ccccc1	56µM*	13%	5.6µM*	32µM*	-4%
O=[N+]([O-])c1cccc(-c2cc3ccccc3[nH]2)c1	-24%	21%	2%	-29%	15%
CC(C)CCn1c(O)c(N=Nc2ccccn2)c2ccccc21	-1%	64%	32%[59 µM]	-9%	-16%
O=C(CCN1CCOCC1)c1ccccc1	2%	37%	45µM*	-8%	12%
Cc1ccc(-c2noc(C3CCCN(S(=O)(=O)c4ccc5ccccc5c4)C3)n2)o1 (centres undefined)	-10%	-1%	35µM*	-28%	-18%
COc1ccc(NC(=O)c2cc(S(=O)(=O)N3CCCCC3)cn2C)cc1Cl	4%	14%[57 µM]	-6%[59 µM]	-20%	nt
O=C(COc1ccc(Cl)cc1)Nc1c(-c2cccs2)nc2ccccn12	-7%	40%	-11%	-14%	-6%
COc1ccc(NS(=O)(=O)c2cc(NC(=O)c3cnc(C)cn3)ccc2N2CCCC2)cc1	-4%	17%	-12%[59 µM]	-26%	3%
O=C(CSc1ccc(-c2cccs2)nn1)N1CCCCCC1	1%	41%	-11%[59 µM]	-1%	1%
Cc1cccc(OCC(=O)NS(=O)(=O)c2ccc(Br)cc2)c1	-1%	34%	82%	-7%	34%
COc1ccccc1NCC(=O)NC(=O)NC1CCCCC1	nt	19%	nt	-26%	nt
COc1ccccc1C(=O)N(CCC1CCCN1C)c1nc2ccccc2s1 (centres undefined)	-12%	12%	?	-12%	1%
O=C(N1CCN(c2ncccn2)CC1)C12CC3CC(CC(C3)C1)C2	nt	19%	nt	-15%	nt
Cc1ccc(-c2nnn(CC(=O)NCC3COCCO3)n2)o1 (centres undefined)	-2%	?	16%[59 µM]	50µM*	23%
COc1ccc(-c2cnnn2-c2ccc(NC(=O)c3c(F)cccc3F)cc2)cc1	-30%	15%	-23%[59 µM]	-35%	nt
O=C(c1cc(-c2ccco2)on1)N1CCc2ccccc2C1	25µM*	-16%	11µM*	50µM*	45µM*
CCN(CC)S(=O)(=O)c1ccc2c(c1)nc(CCC(=O)Nc1ccc(N3CCOCC3)cc1)n2C	-30%	-6%	45µM*	-31%	-27%
SMILES	BAZ2B inh	HP1b chromo inh	G9a inh	JMJD2A Tudor	Sfp PPTase inh
O=c1c(-c2cccs2)nc2cnc(N3CCOCC3)nc2n1CCc1ccccc1	nt	nt	22%[0.501 µM]	nt	-9%
C/C(=N/NC(=O)c1ccc(C)s1)c1cccnc1	-29%	24%	?	35µM*	-23%
Oc1c(C(c2ccc(Cl)cc2Cl)N2CCOCC2)sc2nc(-c3ccco3)nn12 (centres undefined)	?	10%	-30%[59 µM]	-19%	nt
CC(=O)Nc1ccc(NC(=O)C2CCN(S(=O)(=O)c3ccc4c(c3)OCCO4)CC2)cc1	13%	28%	18µM*	-5%	nt
COC(=O)CCCC1=CC2=CC(=O)C(C)(OC(=O)c3cccs3)C(=O)C2=CN1CCc1ccccn1 (centres undefined)	-30%	21%	11%[59 µM]	-22%	0%
C=CCOc1c(Br)cc(CNc2ccc3[nH]c(=O)[nH]c3c2)cc1OCC	-19%	1%	nt	-23%	7%
CCCc1cc(N2CCN(c3ccccc3F)CC2)n2cnnc2n1	-3%	42%	11%[59 µM]	-10%	nt
Cc1cnc(CNc2cc(-c3ccc(C(=O)N(C)C)cc3)ncn2)cn1	nt	nt	12%[0.501 µM]	nt	-13%
CC(Sc1nnc(N)s1)c1ccccc1Cl (centres undefined)	-1%	90%	40µM*	-4%	17%
CC(=O)N1CSCC1C(=O)NNS(=O)(=O)c1ccccc1 (centres undefined)	5%	4%	15%	25µM*	7%
O=C(CN1C(=O)NC(c2ccccc2)(c2ccccc2)C1=O)NCCc1ccc(F)cc1	nt	-23%	nt	-29%	nt
Cc1ccc(NC(=O)c2cccc(S(=O)(=O)N(C)C3CCCCC3)c2)nc1	-1%	10%	-17%	-1%	nt
N#CC1=C(N)C2=C(N3CCCCC3)CCCC2C1(C#N)C#N (centres undefined)	50µM*	12%	?	-30%	?
CCOc1ccc(N(CC(=O)NCc2ccccc2Cl)S(=O)(=O)c2c(C)noc2C)cc1	-17%	24%	30%	-7%	11%
CN1/C(=C/C(=O)CSc2ccccc2C(=O)O)C(C)(C)c2ccccc21	?	2%	?	-30%	89µM*
Cc1[nH]c2ccccc2c1/C=N/Nc1nc(Nc2ccccc2)nc(N2CCOCC2)n1	40µM*	-24%	nt	?	2%
CCOC(=O)CC(=O)c1[nH]c(C)c(C(=O)OCC)c1C	79µM*	45%	-27%	-11%	5%
CN(Cc1ccsc1)C(=O)Cn1cc(Br)ccc1=O	0%	28%	-3%	-3%	9%
Cc1ccc(NC(=O)Cn2cc(C(=O)c3cccs3)c3ccccc32)cc1C	-13%	38%	-20%[59 µM]	-14%	nt
O=[N+]([O-])c1cccnc1N1CCCCC1	-28%	-10%	6%	?	16%
COc1cc(CNc2ccc3[nH]c(=O)[nH]c3c2)ccc1OCc1ccc(F)cc1	-26%	22%	?	-6%	-5%
CCN1CCN(C(=S)Nc2ccc(Cl)cc2)CC1	-1%	41%	-36%	-9%	9%
Cc1cc2c(c(/C=C/C(=O)c3ccccc3)c1)OC1(C=C2)Oc2ccccc2C(=O)N1C (centres undefined)	?	16%	50µM*	-33%	-2%
Cc1ccc2sc(NNC(=O)c3cc(-c4cccs4)nc4ccccc34)nc2c1C	5%	nt	32µM*	nt	-19%
C#CCOCCOCCOCCNc1nc(N2CCN(C(=O)C(Cc3ccc(O)cc3)n3cc(C(N)C(C)CC)nn3)CC2)nc(N2CCN(C(=O)C(Cc3ccc(O)cc3)n3cc(C(N)C(C)CC)nn3)CC2)n1 (centres undefined)	50µM*	36%	?	35µM*	-3%
